# Screens from PubChem.
# Hits are enriched below; roughly 4.9% of the tested compounds scored in any of these assays.
# HSP90 refold inh: inhibitors of HSP90 luciferase refolding in rabbit reticulocyte lysate; actives 0.91% (n = 290,000); luciferase refolding luminescence, 3 h; inhibition, % at 5.6 µM;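 active = inhibition above the screen-wide mean plus 3 SD, computed separately per campaign, cut at about 16% in these data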;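 also: inhibitors lower the luminescence because luciferase stays unfolded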
# MPTP inh: permeability transition pore inhibition. isolated mouse mitochondria, Ca2+ swelling absorbance, 30 min. actives 1.4% (n = 360,000). inhibition, % at 10 µM;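 active = inhibition of 50% or more, scaled per plate between neutral and stimulator controls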
# Platelet DG rel: platelet dense granule release activity; actives 0.22% (n = 300,000); AID 1663; human platelet-rich plasma, SFLLRN dense granule ATP release, luminescence; inhibition, %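 (compounds screened at 7.5 µM in platelet-rich plasma)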;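 active = mean replicate score, as percent of positive control, at or above 50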
# dFosB act: activators of mouse delta FosB homodimer. purified delta FosB, TAMRA-CDK5 oligo fluorescence polarization; percent of positive-control signal above neutral wells. activation, % at 25 µM. actives 0.99% (n = 340,000). P13346;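 active = mean activation above about 17%, with every replicate also reaching it, limit read from the data, passing the limit was not always enough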
# Target sequence (P13346 whole entry, looked up): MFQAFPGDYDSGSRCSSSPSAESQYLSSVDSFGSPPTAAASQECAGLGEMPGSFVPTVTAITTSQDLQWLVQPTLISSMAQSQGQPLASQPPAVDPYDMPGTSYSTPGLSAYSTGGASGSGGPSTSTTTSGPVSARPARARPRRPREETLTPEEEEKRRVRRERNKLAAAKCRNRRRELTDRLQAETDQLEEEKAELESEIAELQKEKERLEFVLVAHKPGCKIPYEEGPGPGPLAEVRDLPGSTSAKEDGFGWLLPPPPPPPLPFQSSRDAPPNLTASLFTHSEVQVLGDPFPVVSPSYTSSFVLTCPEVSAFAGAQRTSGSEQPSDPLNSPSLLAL
# HSF1 inh: HSF1 inhibition. NIH3T3-HGL HSE-luciferase, MG132-induced, luminescence 8 h; stronger effect = lower value. activity change, negative = inhibition, % at 7.5 µM (by protocol). actives 0.77% (n = 300,000). AID 2098;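 active = more than half of replicate wells show activity change below -50%, luminescence cut by over half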;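 also: luciferase reports HSF-1 transcriptional activity via heat shock element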
# HSF1 activator: increases HSF-1 driven luciferase reporter signal; NIH3T3-HGL HSF-1 luciferase reporter, MG132, 8 h; 100% = twice DMSO control signal; activation, % at 9 µM; actives 1.7% (n = 300,000);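 active = mean replicate activation of at least 50% with a set share of replicates each reaching 50%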
# A number is an active result; - = inactive; . = no result given.
SMILES,HSP90 refold inh,MPTP inh,Platelet DG rel,dFosB act,HSF1 inh,HSF1 activator
O=C(NCC1([N+](=O)[O-])CN(C(=O)c2ccccc2)CN(C(=O)c2ccccc2)C1)c1ccccc1,-,-,-,-,-,-
Nc1ccc2oc(C3CCCCC3)nc2c1,-,-,-,-,-91.4,-
CCCCn1cc(S(=O)(=O)c2ccccc2)c(=O)c2cc(C)ccc21,-,-,-,-,-74,-
O=C(Nc1nc(-c2nc3ccccc3s2)cs1)C1CC1,-,-,-,-,-,67
N=c1n(CCN2CCCCC2)c2ccccc2n1CC(=O)c1cccc([N+](=O)[O-])c1,-,-,-,21,-,-
CCN(C(=O)c1cc2c(=O)[nH]c3ccc(C)cc3c2s1)c1ccc(F)cc1,-,-,-,-,-76,-
Cc1ccc(NC(=O)C(=Cc2ccc(C(=O)O)cc2)C(=O)Nc2ccc(C)cc2C)c(C)c1,-,-,-,-,-,555
O=S(=O)(NCCc1ccccc1)c1ccc(Br)cc1,-,-,-,-,-,-
Cc1cc(NC(=O)CN2C(=O)NC(c3ccccc3)(c3ccc(C)c(C)c3)C2=O)no1 (stereo not given),.,-,.,-,.,.
CC(C)c1ccc(/C=C/C(=O)n2nnc3ccccc32)cc1,-,-,-,-,-,83
COC1=C/C(=C/c2c(N)n3cc(C)sc3nc2=O)C=CC1=O,-,-,-,-,-,-
O=C1c2ccccc2C(=O)c2c(NCCCN(CCO)CCO)cccc21,-,-,-,56,-,-
Cc1cc2oc(=O)cc(Cn3ncc(Cl)c(Cl)c3=O)c2cc1Cl,-,-,-,-,-,81
O=C(Nc1cccc(-c2cn3ccccc3n2)c1)c1cnccn1,-,-,-,-,-,54.2
COc1ccc(Cc2nnc(SC(C)C(=O)Nc3ccc(F)cc3Cl)o2)cc1 (stereo not given),.,-,-,-,-,-
Cc1cc(C)c(S(=O)(=O)/N=C2/C=C(Sc3ncn[nH]3)C(=O)c3ccccc32)cc1C,80.1,-,.,-,.,.
O=c1c2sccc2nc(SCc2ccc([N+](=O)[O-])cc2)n1Cc1ccccn1,-,-,-,-,-,59
Cc1ccc(/C=C/C(=O)O)cc1S(=O)(=O)N1CCCCC1,-,-,65.4,-,-,-
O=C(COC(=O)Cc1ccc(Cl)cc1)Nc1c(F)cccc1F,-,-,-,-,-,-
CCN(CC)CCc1nc(-c2ccccc2)no1,.,-,.,-,.,.
CCOCCCNC(=O)Cn1cc2c(n1)CCCC2,-,-,-,-,-,-
COc1cc2[nH]c(=O)n(CCC(=O)N3CCC(N4CCCCC4)CC3)c(=O)c2cc1OC,-,-,-,-,-,-
CC(C)(C)c1ccc(/C=N/NC(=O)C2CCCC2)cc1,-,-,.,-,.,.
COc1ccccc1NS(=O)(=O)c1ccc2ccccc2c1,-,-,-,-,-,-
Cc1cc2c(=O)cc(-c3ccccc3)oc2c(C(=O)O)c1C,.,-,.,.,.,.
SMILES,HSP90 refold inh,MPTP inh,Platelet DG rel,dFosB act,HSF1 inh,HSF1 activator
O=C(NC(=S)Nc1cccc(NC(=S)NC(=O)c2ccco2)n1)c1ccco1,-,-,-,22.5,-,-
O=C(O)c1ccc(-c2noc(-c3ccccc3F)n2)cc1,.,-,69.4,-,-,-
CCn1c(CNC(=O)COc2ccc(C(C)C)cc2)nnc1SCC(=O)Nc1ccccc1F,-,-,-,-,-,-
CCCCc1ccc(/C=C2/C(=O)ON=C2c2ccccc2)s1,-,-,-,-,-,82.7
CCCc1nnc(NC(=O)c2nc(S(=O)(=O)Cc3cccc(C)c3)ncc2Cl)s1,-,-,-,-,-60,-
CC(C)c1ccc(/C=N/NC(=O)C2CCCC2)cc1,-,-,-,-,-,51.6
COc1cc2[nH]c(=O)n(CCCCCC(=O)NCCCN3CCC(C)CC3)c(=O)c2cc1OC,-,-,-,-,-,-
CC(C)NC(=S)Nc1ccc(S(=O)(=O)Nc2ncccn2)cc1,-,-,-,-,-,-
COc1ccc(CN(C)CCc2ccccn2)cc1OC,-,-,-,-,-,-
COc1cccc(-n2nc(-c3ccnn3-c3cccc(Cl)c3)c(=O)n(C)c2=O)c1,-,-,-,-,-54,-
Cc1ccc(OCCOc2ccc(Cl)cc2Cl)c([N+](=O)[O-])n1,-,-,-,-,-,-
Oc1nc(Nc2ccccc2)sc1/C=C1\C=Nc2ccccc21,-,-,-,-,-,101.1
CCN1CCN(c2ccc(NC(=O)c3ccc(Br)o3)cc2)CC1,-,-,-,-,-,56
c1ccc(-c2nnsc2-c2ccccc2)cc1,-,-,-,-,-,-
Cc1ccc2c(c1)N(Cc1cccc(C#N)c1)C=NS2(=O)=O,-,-,.,-,-,-
CC(C)(C)OC(=O)N1CSC[C@H]1C(=O)NC[C@H](CC(=O)O)c1ccc(Cl)cc1,-,-,-,-,-,82
CC(=O)c1cccc([N+](=O)[O-])c1,.,-,.,-,.,.
Cc1cc(SCc2ccc([N+](=O)[O-])cc2)nc(=O)[nH]1,-,-,-,-,-,69
O=C(O)C1C(c2ccccc2)c2ccccc2C(O)C1CO (stereo not given),.,-,.,-,.,.
O=C(N/N=C/c1sc(=O)n(Cc2ccc(Br)cc2)c1Cl)c1ccco1,-,-,-,35.5,-,-
CCn1c(O)c(/C=C2\C=Nc3ccccc32)sc1=O,-,-,-,-,-,74.4
O=C(CCc1ccccc1)Nc1ccccc1,-,-,-,-,-,-
COc1ccc(OC)c(C(=O)NC2CCSc3ccccc32)c1 (stereo not given),-,-,-,-,-,-
Cn1/c(=N\NC(=O)c2ccccc2Cl)sc2ccccc21,-,-,-,-,-,-
N#CC1(NC(=O)CSc2nnc3n2CCCCC3)CCCCC1,.,-,.,-,.,.
SMILES,HSP90 refold inh,MPTP inh,Platelet DG rel,dFosB act,HSF1 inh,HSF1 activator
O=C(C#Cc1ccccc1)Nc1cccc(F)c1,-,-,-,-,-,82
COc1cc2c(cc1OC)-c1cc(NC3CCCCC3)nc(=O)n1CC2,-,-,65,-,-,-
Cc1cc(Sc2ncnc(N)c2[N+](=O)[O-])ncn1,-,-,-,-,-,65
Cc1cc(-c2ccccc2)c2ccc(NC(=O)C(C)(C)C)nc2n1,-,-,-,-,-62,-
O=C1OC(Nc2cc(Br)cc3cccnc23)c2ccccc21 (stereo not given),17,-,-,-,-,-
CCNC(=O)C1(C)CCCN(C(=O)c2ccccc2Br)C1 (stereo not given),.,-,.,.,.,.
C/C(CC(=O)Nc1ccc(Cl)cc1C(F)(F)F)=N\NC(=O)c1ccccn1,-,-,-,-,-,-
C/C(=N\OCC(=O)Nn1c(=O)[nH]c2ccccc2c1=O)c1cccs1,-,-,-,-,-58,-
N/C(=N\OC(=O)COc1ccccc1)c1cccnc1,.,-,-,-,-,-
